PubChem BioAssay AID588590 (National Center for Advancing Translational Sciences (NCATS), 2011)
Several values for one entry are separate records, joined by “and”; a condition that tells them apart may be missing. Equal entries are not always repeated. The campaign covered roughly 390,000 compounds. About 4,000 (1%) were called active. Where a call stands in place of a potency, no number is given. Inconclusive results (about 7%) are left out. Calls follow the shape of the dose curve; as a rule, active = well fitted inhibition curve with a large enough effect; inconclusive = small, poorly fitted or top-dose-only effect, or another doubt; inactive = no such curve, though single readings can be large or run the other way. This excerpt belongs to a sample that is enriched for actives. A structure can be active in one record and inactive in another.
Potency is read from the fitted curve at half-maximal effect.

What follows are compounds tested against DNA polymerase iota (Homo sapiens) (UniProt Q9UNA4) (assay: qHTS for Inhibitors of Polymerase Iota). Settings: Pol iota fluorescent replication assay, 10 min; series mostly up to 115 µM.
Sequence of DNA polymerase iota (Homo sapiens) (Q9UNA4 whole entry, looked up): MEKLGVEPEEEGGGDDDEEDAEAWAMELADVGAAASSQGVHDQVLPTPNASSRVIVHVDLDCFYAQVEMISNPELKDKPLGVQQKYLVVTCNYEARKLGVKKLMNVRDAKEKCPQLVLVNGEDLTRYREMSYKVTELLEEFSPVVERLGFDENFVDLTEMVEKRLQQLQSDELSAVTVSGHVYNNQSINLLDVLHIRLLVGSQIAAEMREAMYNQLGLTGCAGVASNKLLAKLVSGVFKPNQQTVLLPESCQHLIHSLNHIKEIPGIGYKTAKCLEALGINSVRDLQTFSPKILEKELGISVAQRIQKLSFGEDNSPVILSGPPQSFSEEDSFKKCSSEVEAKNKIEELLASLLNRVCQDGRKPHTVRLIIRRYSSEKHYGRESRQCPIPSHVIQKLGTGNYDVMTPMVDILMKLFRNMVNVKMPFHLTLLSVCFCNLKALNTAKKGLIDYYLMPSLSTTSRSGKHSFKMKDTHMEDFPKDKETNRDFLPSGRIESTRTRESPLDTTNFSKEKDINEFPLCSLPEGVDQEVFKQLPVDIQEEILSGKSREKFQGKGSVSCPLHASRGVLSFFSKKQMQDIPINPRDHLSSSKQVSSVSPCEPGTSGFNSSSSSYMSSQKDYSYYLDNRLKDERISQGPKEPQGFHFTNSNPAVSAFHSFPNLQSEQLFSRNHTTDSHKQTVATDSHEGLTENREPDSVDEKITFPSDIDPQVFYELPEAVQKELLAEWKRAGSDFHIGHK
Method in brief: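 Fluorescent replication assay read twice, at 0 min and 10 min after adding 50 nM (final) substrate. Enzyme (10 nM) and compounds were first incubated 15 min at room temperature; enzyme-free buffer wells were negative controls.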
`COc1ccc(-c2cc(C(F)(F)F)n3nc(-c4ccccc4)cc3n2)cc1OC` was tested, and the Potency was “inactive”. For `Cc1noc2ncnc(NCc3ccccc3Cl)c12`, the Potency was “inactive”. `Cn1c(=O)c2c(nc(SCC(=O)Nc3ccc(F)cc3)n2Cc2ccccc2)n(C)c1=O` was tested, and the Potency was “inactive”. With `COc1ccccc1C(=O)Nc1c(C(=O)Nc2ccc(C)cc2)oc2ccccc12` the Potency was “inactive”. In the case of `CCc1nc2cccnc2n1-c1ccc(C(=O)O)cc1`, the Potency is reported as 25.1 µM (active). With `O=C(CN1C(=O)c2cccc3cccc1c23)Nc1ccccc1` the Potency was “inactive”. For `CN1CCOC1c1ccc(C2OCCN2C)cc1` (stereo not given), the Potency was 20 µM (active). With `CCc1ccc(NC(=O)CN2C(=O)C(c3ccccc3)=NC23CCCCCC3)cc1` the Potency was “inactive”. `Cc1ccc(Cl)cc1NC(=O)Cc1ccc(-n2c(C)nc3cccnc32)cc1` was tested, and the Potency was “inactive”. `O=C(CC1N=C2c3ccccc3N=C(SCc3cccc(Cl)c3)N2C1=O)NCc1ccc2c(c1)OCO2` (stereo not given) was tested, and the Potency was “inactive”. In the case of `CC1CCCCN1S(=O)(=O)c1ccc(F)c(C(=O)Nc2ccccc2C(F)(F)F)c1` (stereo not given), the Potency is reported as “inactive”. For `CCc1ccccc1NC(=O)N1CCC2(CC1)Oc1ccccc1C(=O)N2Cc1ccccc1F`, the Potency was “inactive”. With `Nc1ccc(/C=C/c2ccnc3ccccc23)c([N+](=O)[O-])c1` the Potency was “inactive”. For `O=C1CCCN1C(=O)COc1ccc([N+](=O)[O-])cc1`, the Potency was “inactive”. In the case of `CC(=O)c1cc(C#N)c(SCC(=O)Nc2nccs2)nc1C`, the Potency is reported as “inactive”. `CCOc1cc2[nH]c(=O)n(Cc3ccc(C(=O)NCCN(CC)CC)cc3)c(=O)c2cc1OCC` was tested, and the Potency was “inactive”. For `COc1ccccc1NC(=O)Cn1cnc2ccc(S(=O)(=O)N3CCC(C)CC3)cc2c1=O`, the Potency was “inactive”. In the case of `COc1ccccc1CNC(=O)CS(=O)(=O)c1cccc2nsnc12`, the Potency is reported as “inactive”. In the case of `CC(=O)c1cc(-c2ccccc2)[nH]c1N1CCCC1`, the Potency is reported as “inactive”. `COc1ccc(Cc2nnc(NC(=O)c3cc(OC)c(OC)c(OC)c3)s2)cc1OC` was tested, and the Potency was “inactive”. With `Fc1ccc(Nc2nc(SCc3ccccc3Cl)nc3ccccc23)cc1` the Potency was 79.4 µM (active). `O=C1C2C3C=CC(C4CC34)C2C(=O)N1/N=C/c1ccc(-c2ccccc2[N+](=O)[O-])o1` (stereo not given) was tested, and the Potency was “inactive”. With `O=C(NCCc1ccccn1)c1ccc(COc2ccccc2)o1` the Potency was “inactive”. With `CCc1ccc(CNC(=O)c2cc3c(=O)n(CC)c4ccccc4c3s2)cc1` the Potency was “inactive”. In the case of `CCOc1cc(C(=O)O)ccc1OCCOc1ccccc1`, the Potency is reported as “inactive”. `Oc1c(CN2CCOCC2)ccc(CN2CCOCC2)c1O` was tested, and the Potency was 10 µM (active). In the case of `Cc1ccc(CN2C(=O)SC(Nc3ccccc3)C2=O)cc1` (stereo not given), the Potency is reported as “inactive”. For `COc1cc(C(CC(=O)NCCC(C)C)N2Cc3ccccc3C2=O)cc(OC)c1OC` (stereo not given), the Potency was “inactive”. In the case of `CC(=O)Nc1ccc(NC(=O)C2CCCN(S(=O)(=O)c3ccc4c(c3)CCCC(=O)N4)C2)cc1` (stereo not given), the Potency is reported as “inactive”. With `CCc1nnc(NC(=O)C2CCCN2S(=O)(=O)c2ccccc2)s1` (stereo not given) the Potency was “inactive”. For `CC(C)CC(NS(=O)(=O)c1ccc2c(c1)oc(=O)n2C)C(=O)NCc1ccccc1Cl` (stereo not given), the Potency was “inactive”. `CC(C)N(C(=O)CSc1nnc(NC2CC2)s1)c1ccccc1` was tested, and the Potency was “inactive”. With `COc1cc(Cl)ccc1Nc1ncc(C(=O)N2CCN(c3ccccc3OC)CC2)c2ccccc12` the Potency was “inactive”. For `CCCS(=O)(=O)C(=C1Nc2ccccc2N1)S(=O)(=O)CCC`, the Potency was “inactive”. For `CCc1cc(=O)oc2c(C)c(OCC(=O)NCCN3CCOCC3)ccc12`, the Potency was 79.4 µM (active). For `O=C(COc1ccccc1F)OCc1cc(=O)n2nc(C3CCCCC3)sc2n1`, the Potency was “inactive”. For `CCOc1ccc(NC(=O)CSc2nnc3c(n2)[nH]c2ccc(S(=O)(=O)N4CCOCC4)cc23)cc1`, the Potency was “inactive”. In the case of `O=c1c2c(-c3ccccc3)ccnc2[nH]n1-c1ccccc1`, the Potency is reported as “inactive and 89.1 µM (active)”. With `O=C(COC(=O)c1cc(=O)[nH]c2ccccc12)Nc1nc(-c2cccc(Br)c2)cs1` the Potency was “inactive”. `O=C(COc1ccc(Cl)cc1)Nc1ccc(-c2nc3cc(Cl)ccc3o2)c(O)c1` was tested, and the Potency was “inactive”. `Cc1cc2nn(-c3ccc(Cl)cc3)nc2cc1NC(=O)C(C)C` was tested, and the Potency was “inactive”. `Cn1c(=O)cc(OCC(=O)N2CCN(c3ccccc3)CC2)c2ccccc21` was tested, and the Potency was “inactive”. In the case of `CCc1nn(CC(=O)Nc2cccc(C)c2C)c(=O)c2cc3sccc3n12`, the Potency is reported as “inactive”. In the case of `CCOC(=O)c1[nH]c(C)c(CCC(=O)N2CCN(c3ccccc3)CC2)c1C`, the Potency is reported as “inactive”. In the case of `CC(NC(=O)c1ccc(N2CCNCC2)c([N+](=O)[O-])c1)C12CC3CC(CC(C3)C1)C2` (stereo not given), the Potency is reported as “inactive”. In the case of `Brc1nc2ncnc(NCc3ccco3)c2[nH]1`, the Potency is reported as “inactive”. In the case of `CCc1cccc(-n2nnc(-c3nsc(NC(=O)c4ccc(C)cc4)n3)c2C)c1`, the Potency is reported as “inactive”. `COc1cccc(C(=O)Nc2ccc3oc(-c4ccc5ccccc5c4)nc3c2)c1` was tested, and the Potency was “inactive”. For `CCCS(=O)(=O)Nc1cccc(-c2cn3ccsc3n2)c1`, the Potency was “inactive”. In the case of `COc1ccc2c(c1)C=C(C(=O)NCc1cc(Br)ccc1OC)CO2`, the Potency is reported as “inactive”. For `COc1cc2nc(C#Cc3nc4cc(OC)c(OC)cc4[nH]3)[nH]c2cc1OC`, the Potency was “inactive”. `CC(C)n1cnc2c(NCc3ccccc3)cc(OCC3CCN(C)CC3)cc21` was tested, and the Potency was 3.16 µM (active). `COC(=O)c1ccc(Cn2c(SCC(=O)N(C)c3ccccc3)nc3ccccc32)cc1` was tested, and the Potency was “inactive”. With `O=C(Nc1ccc(F)cc1F)c1ccc2c(=O)n3c(nc2c1)CCCCC3` the Potency was “inactive”. For `O=C(CSc1ccccc1)Nc1cccc(S(=O)(=O)N2CCOCC2)c1`, the Potency was “inactive”. In the case of `Cc1nn(C)c2c1c(C(F)(F)F)cc(=O)n2C(C)C(=O)NCc1ccc(Cl)cc1` (stereo not given), the Potency is reported as “inactive”. For `O=C(O)C(c1ccccc1)N1C(=O)/C(=C\c2ccc(-c3cccc(Cl)c3)o2)SC1=S` (stereo not given), the Potency was 31.6 µM (active). For `CCOc1ccc(-c2nonc2NC(=O)c2oc3ccc(CC)cc3c2C)cc1`, the Potency was “inactive”. With `Cc1cccc(C)c1NC(=O)COC(=O)c1ccccc1O` the Potency was “inactive”. `CC1=NN(c2ccc(Cl)c(C(=O)O)c2)C(=O)/C1=C/c1ccc(-c2ccccc2[N+](=O)[O-])o1` was tested, and the Potency was 1.41 µM (active). In the case of `COc1ccc(-c2oc3ncnc(NCCCO)c3c2-c2ccc(OC)cc2)cc1`, the Potency is reported as “inactive”. With `CCOC(=O)c1ccc(NC(=O)CCS(=O)(=O)c2ccc(C)cc2)cc1` the Potency was “inactive”. With `COc1ccc(/C=C/C(=O)OCC(=O)NC2CCCCCC2)cc1OC` the Potency was 89.1 µM (active). In the case of `Cc1ccc(Cl)cc1N1CCN(C(=O)C2CCC(CNS(=O)(=O)c3cccs3)CC2)CC1` (stereo not given), the Potency is reported as “inactive”. With `O=c1[nH]n(-c2ccc([N+](=O)[O-])cc2)c(=O)c2ccccc12` the Potency was 10 µM (active). With `COc1ccccc1CNC(=O)Cn1nc(C)c2nn(-c3ccc(Cl)cc3)c(C)c2c1=O` the Potency was “inactive”. `C/C(=N\Nc1ccc(S(N)(=O)=O)cc1[N+](=O)[O-])c1cccs1` was tested, and the Potency was 25.1 µM (active). With `CC(=O)N1c2ccccc2N(Cc2ccc([N+](=O)[O-])cc2)C(=O)C1(C)C` the Potency was “inactive”. `Cc1ccccc1CN1CCC(CNC(=O)c2c(C)oc3ncnc(N4CCCCC4)c23)CC1` was tested, and the Potency was “inactive”. With `CCCN1CCN(CCCNC(=O)c2cnn(-c3ccc(C)cc3)c2-n2cccc2)CC1` the Potency was “inactive”. With `CCc1ccc(NC(=O)CN2C(=O)CSC2=O)cc1` the Potency was “inactive”. With `COc1ccccc1CNc1nc2ccc(Cl)cc2n2cnnc12` the Potency was “inactive”. With `Cc1c(N=Nc2ccc(N(C)C)cc2)c(=O)n(-c2ccccc2)n1C` the Potency was “inactive”. In the case of `CCCOc1ccc(C2c3c(-c4ccccc4O)n[nH]c3C(=O)N2Cc2cccnc2)cc1` (stereo not given), the Potency is reported as “inactive”. `COc1cc2[nH]c(C)c(CCN3CCN(c4ccccc4)CC3)c2cc1OC` was tested, and the Potency was “inactive”. For `CCc1ccc(NC(=O)Cn2nnc(C(=O)NCc3ccc4c(c3)OCO4)c2N)cc1`, the Potency was “inactive”. With `CCC(=O)N1CCc2cc(Br)cc(S(=O)(=O)CCC(=O)N3CCN(c4ccc(F)cc4)CC3)c21` the Potency was “inactive”. With `COc1ccc(NC(=O)COCc2cc(-c3ccco3)on2)cc1` the Potency was “inactive”. In the case of `COC1=C(N2CCOCC2)C(=O)c2ccccc2C1=O`, the Potency is reported as 14.1 µM (active). `O=C(O)c1cccnc1NC1CCCC1` was tested, and the Potency was 89.1 µM (active). In the case of `O=C(CNC(=O)c1ccc2ccccc2c1)Nc1ncccc1O`, the Potency is reported as “inactive”. With `O=C(CN1CCN(S(=O)(=O)c2cc(Cl)ccc2Cl)CC1)c1ccc(O)c(O)c1` the Potency was 10 µM (active). With `O=C(c1cnn2c1NC(=C1CC1)C=C2C(F)F)N1CCc2ccccc2C1` the Potency was “inactive”. In the case of `Cc1nc2nc(SCC(=O)NCc3ccco3)nn2c(C)c1Cc1ccccc1`, the Potency is reported as 50.1 µM (active). For `CCOCCCn1c(SCC(=O)Nc2ccc(CC)cc2)nc2ccccc2c1=O`, the Potency was “inactive”. With `CCC(CC)C(=O)Nc1ccc(S(=O)(=O)Nc2nccs2)cc1` the Potency was “inactive”. In the case of `COc1ccc(CNC(=O)Cn2nnc(-c3ccc(S(C)(=O)=O)cc3)n2)cc1`, the Potency is reported as “inactive”. For `CCOc1ccc(Nc2oc(/C=C/c3ccc(F)cc3)nc2C#N)cc1`, the Potency was “inactive”. For `CC(C)(C)OC(=O)N1CCC(c2c(C(=O)NCCc3ccsc3)cnn2-c2ccc(F)cc2F)CC1`, the Potency was “inactive”. `COC(=O)c1ccccc1NC(=O)Cn1c(=O)cc(C)c2c(C)nn(-c3cccc(Cl)c3C)c21` was tested, and the Potency was “inactive”. `O=C(CSc1nc(Nc2ccc(F)c(F)c2)c2ccccc2n1)c1ccc(Cl)cc1` was tested, and the Potency was “inactive”. `COc1ccc(C(=O)n2nc(-c3ccc(Cl)cc3)nc2N)cc1OC` was tested, and the Potency was “inactive”. For `O=C(COC(=O)c1ccccc1OCCOc1ccccc1)Nc1cccc(Br)c1`, the Potency was “inactive”. For `COc1ccccc1CNc1nccn(-c2ccc(F)cc2)c1=O`, the Potency was “inactive”. In the case of `Cc1ccc(N=C2NC(=O)/C(=C/C=C/c3ccco3)S2)cc1C`, the Potency is reported as 11.2 µM (active). For `COc1ccccc1-c1ccnc2[nH]n(-c3ccccc3)c(=O)c12`, the Potency was “inactive”. In the case of `CCc1c(C)sc(NC(=O)C2c3ccccc3Oc3ccccc32)c1C(=O)OC(C)C`, the Potency is reported as “inactive”. With `CCOC(=O)c1scc(-c2ccc(C)cc2)c1S(=O)(=O)Nc1cc(C)ccc1C` the Potency was “inactive”. In the case of `Oc1ccc(-c2nc3ccc(Cl)cn3c2Nc2ccc3c(c2)OCO3)cc1`, the Potency is reported as “inactive”. With `CN(C)CCNC(=O)c1ccc(Cl)c2cc3ccccc3nc12` the Potency was 89.1 µM (active).
